The record followed here is the supplement of paper PMC11417369.

Whole data set: some 25,000 sequences, median “ln(normalized median fluorescence intensity)” near 9.3, cut for the highest 2% near 10. Many of the other results were omitted from the sample, so the highest values are more common in it than they were.

For the test, the system named is PF3D7_0420300 AP2 domain 1 (GST-tagged). The test can be described thus: gcPBM binding intensity (ln(normalized median fluorescence intensity)); higher = stronger DNA binding. In outline:
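Alexa488 anti-GST antibody, scanned at 488 nm, detected GST-tagged P. falciparum DNA-binding domains that had been expressed in E. coli and incubated for 1 h on an Agilent 4 × 180k array. The array carried primer-extended double-stranded 36-bp intergenic genomic probes and negative controls. Binding intensity is the highest Masliner-normalised natural-log median intensity across replicate spots of either orientation of each probe.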
“AATTATCAGGAATGATGTACTGAAATAAAAAAAAAA [XGTACX_site3280]”: the “gcPBM binding intensity (ln)” value was determined as 9.11.

“AATGTACCCACACCCACACACAAACAAATATATATA [CACACA_site2751]”: the “gcPBM binding intensity (ln)” value worked out at 9.85.

Regarding “ATAAAACAAAAACACACACACATACACAAAAAAAAA [CACACA_site3848]”, the “gcPBM binding intensity (ln)” value was 10.2.

As for “AAAAAAAAAAAATATACACACACACCGACACATAAA [CACACA_site9270]”, the “gcPBM binding intensity (ln)” value was 10.1. As to “CACCCCCACAGACACACACACACACCCATATATATA [CACACA_site364]”, the “gcPBM binding intensity (ln)” value came out at 10.3. As for “AAGTAAAAAAATAGCACACACACAAAAACACCCACA [CACACA_site1291]”, the “gcPBM binding intensity (ln)” value was 10. To “GAGATAAAATAAAACACACACATATATATATAGAAT [CACACA_site2197]” belongs 10.1.

Take “AAAAACAACACAGATAAATTAACACACACACACATA [XGTACX_negctrl_site588]”: the “gcPBM binding intensity (ln)” value came out at 10.2. To “ATTTCATACAGACACACACACAAACAAACATATATA [CACACA_site979]” belongs 10.1; to “CACAGATAAATTAACACACACACACGGATATTTATA [CACACA_site7788]”, 10.2; to “AATAAATATATATTCACACACAAACATATATATATA [CACACA_site4023]”, 9.71.

As for “TATACAATATATATAACACACATATTTATATAAAAT [CACACA_site5061]”, the “gcPBM binding intensity (ln)” value came out at 9.57. “TATAAATATTTATACACACACATATATTTATATATC [CACACA_site6366]”: the “gcPBM binding intensity (ln)” value was found to be 9.82. To “ATAATATCATCAAACGCACACATACATAAATATATT [CACACA_site5230]” belongs 9.55; to AAAAAAAATTCGTGTGTGCGCATATATAATATATAA, 9.6. “AAAGAAATAAGGTGCACACATATACAGATATATATA [CACACA_site4399]”: the “gcPBM binding intensity (ln)” value worked out at 9.66. “TATGTATAATTATTTTGTACTTATTAAATTTTTTTT [XGTACX_site5413]”: the “gcPBM binding intensity (ln)” value is 9.18. “AAAATTAAAAATAACACACACATATTTATATTTATA [CACACA_site7329]”: the “gcPBM binding intensity (ln)” value was 9.75. In the case of “AAAAAAAAAAAAAAAACACACACATACACCCAAAAA [CACACA_site7910]”, the “gcPBM binding intensity (ln)” value came out at 9.69. Regarding “CAAATACAGAAACACACACACATATACATATATATA [CACACA_site3498]”, the “gcPBM binding intensity (ln)” value was 9.97. To “TAAATTTATAAATCACGTACATATTTATTTATATTT [XGTACX_site4532]” belongs 9.19. Take “AAATTTGGCAGACACACACACACACGCACACGCACA [CACACA_site6423]”: the “gcPBM binding intensity (ln)” value worked out at 10.3. To “TAAAAGAAAGCACATACACACACAAAAAAAAAAAAG [CACACA_site8159]” belongs 10.2.

Turning to “TATATATATATACCAACACACATACATATATATATA [CACACA_site8530]”, the “gcPBM binding intensity (ln)” value was found to be 9.68. To “ACAAAATAAAAACACACACACAAACACAAAAAAATA [CACACA_site3390]” belongs 10.3. To “TTAAACTTGAAACACACACACACACCCATATAAAAA [CACACA_site758]” belongs 10.1. Take “TATAGTGATATATACACACACTTGTCTTGTAAAAAT [CACACA_site6594]”: the “gcPBM binding intensity (ln)” value amounted to 9.53.

Consider “CACAGACACGGACACACACACACACCCAGACACATA [CACACA_site4357]”, for which the “gcPBM binding intensity (ln)” value is 10.2. For the sequence “TACAATTTATGACACACACACAATAATACCTATATA [CACACA_site6704]”, the “gcPBM binding intensity (ln)” value is 9.95. For the sequence “ATTATATAATTGTCTTCACACACACCGATATATATA [CACACA_site8883]”, the “gcPBM binding intensity (ln)” value was found to be 9.93. To “CATATACGCAAACACACACACATATATATATATATA [CACACA_site501]” belongs 10; to “TAATTTTCTTTTTATCGTTTTTTTTTTTTTTTTTTT [XGTACX_negctrl_site432]”, 9.02. Consider “TATTACTTGATATATACACACATATAACATAAATGC [CACACA_site7783]”, for which the “gcPBM binding intensity (ln)” value came out at 9.45. For “ACATATAAAATATATACACACATATAAATACATTAA [CACACA_site3867]”, the “gcPBM binding intensity (ln)” value came to 9.75. As to “TTTTTTTTTTATTTTGCACACTTCTAATTTAGTTCT [CACACA_site5828]”, the “gcPBM binding intensity (ln)” value came out at 9.45.

Regarding “TCACCATATAAACGTGCACACTACAAAAATATATAA [CACACA_site5413]”, the “gcPBM binding intensity (ln)” value is 9.26.

Take “CCTTTATAATTGGAAACACACATATAAAGTATATAT [CACACA_site3900]”: the “gcPBM binding intensity (ln)” value is 9.2. To “CATGTGTTCTATATTTATGTCTAACTTTTTAATTAA [CACACA_negctrl_site904]” belongs 9.43; to “AATGAACTCACGAGCACACACACACCGATATATATA [CACACA_site4710]”, 10. Consider “AAATAATTCAAAAAAACACACAAATTACAAAATAAA [CACACA_site269]”, for which the “gcPBM binding intensity (ln)” value was determined as 9.72. As to “TACCAAAAGAAACACACACACAAAATATATAAATAT [CACACA_site1869]”, the “gcPBM binding intensity (ln)” value was 10.2. To “GTTCATAAATTAAACACACACACACGGCTGGATACC [CACACA_site7545]” belongs 10.1; to “TATACCTATAAATACACACACATATATAAATAAATA [CACACA_site6730]”, 10.

For “AACAAAAAAACAAACACACACACACCCATATATATA [CACACA_site3652]”, the “gcPBM binding intensity (ln)” value came out at 9.98. As for “AATATAAATAAAAACACACACAATGGTACAGATATA [CACACA_site5930]”, the “gcPBM binding intensity (ln)” value came to 10.1. To “AACACCCAAAAACACACACACATACATACATACATA [CACACA_site4411]” belongs 9.98.
